Results taken from PubChem BioAssay (NCATS).
Results filed as inconclusive are left out. Unmarked numbers belong to inactive results. Activity calls are given as the source filed them. Calls come from the whole dose curve; as a rule, active = well fitted cell-killing curve with a large enough effect; inconclusive = small, poorly fitted or top-dose-only effect, or effect the other way; inactive = flat fitted curve, though single readings scatter.

Experiment: S16 Schwann cell viability assay (CellTiter-Glo assay) (AID 624031); note: nearly all actives have a fitted effect of over 70% in size;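 for activity change, negative = cytotoxicity: cellular ATP luminescence as a viability measure; plate controls were DMSO-treated cells for no effect and cell-free wells for full effect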
Settings: S16 rat Schwann cells viability, 24 h; series mostly up to 57.5 µM; activity change, negative = cytotoxicity: at the top concentration
Outline: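 Luminescent ATP read-out (CellTiter-Glo) after 24 h compound exposure of native S16 rat Schwann cells at 37 °C. Signals were normalized between cell-free wells and DMSO-treated cells, set as 0% activity.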
Potency is the fitted concentration of half-maximal effect.

| SMILES | activity change, negative = cytotoxicity | Potency |
| --- | --- | --- |
| CC(C)c1c(C(=O)Nc2ccccc2)c(-c2ccccc2)c(-c2ccc(F)cc2)n1CC[C@@H](O)C[C@@H](O)CC(=O)O | 3.93% | – |
| NC(=O)NC(=O)Cc1ccccc1 | 1.71% | – |
| CN(C)CCCN1c2ccccc2CCc2ccccc21 | -21.4% | – |
| NCC(=O)CCC(=O)O | 5.46% | – |
| O=C(O)CC(O)C(=O)O (configuration not stated) | 0% | – |
| CCCn1cnc2c1c(=O)n(CCCCC(C)=O)c(=O)n2C | -2.41% | – |
| O=S(=O)(O)c1cc(I)c(O)c2ncccc12 | -2.42% | – |
| CC(C)(C)C(=O)C(Oc1ccc(Cl)cc1)n1ccnc1 (configuration not stated) | 2.89% | – |
| O=C(O)c1ccccc1-c1ccc(C(F)(F)F)cc1 | -1.75% | – |
| CSc1ccc2c(c1)N(CCC1CCCCN1C)c1ccccc1S2 (configuration not stated) | – | 32.2 µM (active) |
| COc1ccc(S(=O)(=O)Nc2nnc(CC(C)C)s2)cc1 | – | inactive |
| Cc1ccc(C(C)C)cc2c(C)ccc1-2 | 0.781% | – |
| OCc1cc(C(O)CNCCCCCCOCCCCc2ccccc2)ccc1O (configuration not stated) | – | 20.3 µM (active) |
| NC(=O)NNc1ccccc1 | – | inactive |
| N[C@@H](CSCCCO)C(=O)O | -1.86% | – |
| Cc1cc(C(C#N)c2ccc(Cl)cc2)c(Cl)cc1NC(=O)c1cc(I)cc(I)c1O (configuration not stated) | -15.9% | – |

| SMILES | activity change, negative = cytotoxicity | Potency |
| --- | --- | --- |
| CCCCN(CCCC)CCCOC(=O)c1ccc(N)cc1 | 10.1% [at 25.7 µM] | – |
| O=c1cc[nH]c(=S)[nH]1 | 6.02% | – |
| CCCCOc1cc(C(=O)OCCN(CC)CC)ccc1N | -7.36% [at 25.7 µM] | – |
| CC(=O)Nc1ccc(/C=N/NC(N)=S)cc1 | – | inactive |
| Cc1cccc(C)c1NC(=O)CN(CC(=O)O)CC(=O)O | 0.865% | – |
| COc1cc(C(=O)N2CCOCC2)cc(OC)c1OC | – | inactive |
| CCCCN(CCCC)CC(O)c1cc(Cl)cc2c1-c1ccc(Cl)cc1/C2=C/c1ccc(Cl)cc1 (configuration not stated) | – | 28.7 µM (active) |
| CN1CCCCC1CCN1c2ccccc2Sc2ccc(S(C)=O)cc21 (configuration not stated) | -20.2% | – |
| O=C(O)c1ccccc1O | 0% | – |
| O=C1OC(OC(=O)c2cccnc2Nc2cccc(C(F)(F)F)c2)c2ccccc21 (configuration not stated) | -1.01% | – |
| CCCCc1ncc(/C=C(\Cc2cccs2)C(=O)O)n1Cc1ccc(C(=O)O)cc1 | 5.58% | – |
| CCOc1nc2cccc(C(=O)O)c2n1Cc1ccc(-c2ccccc2-c2nn[nH]n2)cc1 | 5.04% | – |
| CSc1ccc2c(c1)C(N1CCN(C)CC1)Cc1ccccc1S2 (configuration not stated) | – | 12.8 µM (active) |
| Cc1cc2c(cc1S(N)(=O)=O)S(=O)(=O)CCC2 | -9.57% [at 25.7 µM] | – |
| O=C(CCCN1CCN(c2ccccn2)CC1)c1ccc(F)cc1 | -4.32% | – |
| CCC(=O)Nc1ccc(O)cc1 | 0.429% | – |
